# BAZ2B inh: BAZ2B (human) inhibition. Q9UIF8. AlphaScreen BAZ2B-H3K14Ac peptide displacement. Potency, µM (top dose mostly 114 µM), inactives show top-dose activity change, negative = inhibition, actives largely listed as inhibitors. 360,000 compounds, 4.4% hits; further: on the % scale 0 is the no-effect control and ±100 the full control effect; nearly all actives have a fitted effect of over 60% in size
#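 AlphaScreen luminescence quantifies BAZ2B engagement of H3K14Ac peptide; the protein and biotinylated peptide are both at 50 nM final, buffer PBS pH 7.4 with 0.01% Tween-20, all steps at room temperature.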
# L3MBTL1 block: L3MBTL1 (human) inhibition; Q9Y468; AlphaScreen L3MBTL1–H3K9me1 peptide binding; Potency, µM (series often up to 57.1 µM), for inactives: at the top dose activity, negative = inhibition, actives largely listed as inhibitors; 230,000 compounds, 0.66% hits; AID 485360; further: on the % scale 0 is the no-effect control and ±100 the full control effect; nearly all actives have a fitted effect of over 60% in size
# Target sequence (Q9Y468 whole entry, looked up): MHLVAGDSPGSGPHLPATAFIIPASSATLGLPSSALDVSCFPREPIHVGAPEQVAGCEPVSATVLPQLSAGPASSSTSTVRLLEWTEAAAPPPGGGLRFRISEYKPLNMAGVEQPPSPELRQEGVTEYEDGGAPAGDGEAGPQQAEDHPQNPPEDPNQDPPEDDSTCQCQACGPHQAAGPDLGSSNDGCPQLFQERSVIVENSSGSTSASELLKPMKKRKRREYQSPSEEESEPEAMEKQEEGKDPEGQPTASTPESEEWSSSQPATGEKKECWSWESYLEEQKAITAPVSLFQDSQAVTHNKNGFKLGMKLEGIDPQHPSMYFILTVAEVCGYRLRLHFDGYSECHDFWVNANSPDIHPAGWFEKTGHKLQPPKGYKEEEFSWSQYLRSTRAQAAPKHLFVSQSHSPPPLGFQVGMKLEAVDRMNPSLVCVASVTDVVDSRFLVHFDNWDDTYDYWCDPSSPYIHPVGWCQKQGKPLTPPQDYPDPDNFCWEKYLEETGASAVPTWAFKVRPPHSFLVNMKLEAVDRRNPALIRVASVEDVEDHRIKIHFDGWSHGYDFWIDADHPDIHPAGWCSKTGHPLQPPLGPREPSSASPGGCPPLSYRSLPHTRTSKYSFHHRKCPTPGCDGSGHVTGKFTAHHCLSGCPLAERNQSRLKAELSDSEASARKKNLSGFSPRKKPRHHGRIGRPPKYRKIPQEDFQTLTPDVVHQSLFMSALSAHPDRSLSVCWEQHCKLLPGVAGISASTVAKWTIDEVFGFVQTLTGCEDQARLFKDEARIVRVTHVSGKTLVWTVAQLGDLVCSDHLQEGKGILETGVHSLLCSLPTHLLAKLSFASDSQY
#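 Displacement of a biotinylated histone H3(1-15) peptide monomethylated at Lys9 (75 nM) from L3MBTL1 (50 nM) was measured by AlphaScreen after a 30 min room-temperature compound incubation; cefsulodin titration served as intraplate control.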
# JMJD2A Tudor inh: inhibitors of human JMJD2A Tudor domain. O75164. AlphaScreen JMJD2A-Tudor / H3K4me3 peptide binding. Potency, µM (top dose mostly 114 µM), for the others: top-dose activity change, negative = inhibition, most hits filed as inhibitors. 390,000 compounds, 4.4% hits; further: on the % scale 0 is the no-effect control and ±100 the full control effect; nearly all actives have a fitted effect of over 50% in size
# HP1b binding inh: blocks HP1-beta chromodomain binding to methylated histone tails; 390,000 compounds, 0.56% hits; Potency, µM (highest dose often 114 µM), without a hit: at the highest dose activity change, negative = inhibition, most hits filed as inhibitors; AlphaScreen HP1-beta / biotin-H3K9me3 peptide binding; further: nearly all actives have a fitted effect of over 70% in size
#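 AlphaScreen: HP1-beta (50 nM) preformed 30 min with biotin-H3(1-18)K9me3 peptide (50 nM) in PBS pH 7.4, 0.01% Tween-20. Compound added for 30 min at RT, then streptavidin donor/nickel chelate acceptor beads (10 ug/mL) for 30 min.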
# G9a block: blocks human histone lysine methyltransferase G9a; G9a H3K9 monomethylation, AlphaScreen, 2 h; Q96KQ7; Potency, µM (top dose mostly 102 µM), for the others: top-dose activity, negative = inhibition, usual class: inhibitors; 350,000 compounds, 8.8% hits; further: on the % scale 0 is the no-effect control and ±100 the full control effect; nearly all actives have a fitted effect of over 75% in size
#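 G9a (20 nM) preincubated 15 min RT with compounds, then 500 nM biotinylated H3K9 peptide and 20 uM SAM added; 2 h RT reaction. Monomethyl-H3K9 product detected by AlphaScreen with anti-H3K9me1 antibody, streptavidin donor and anti-rabbit IgG acceptor beads.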
# Starred values were filed as active, the others as inactive; ? = inconclusive; nt = no result shown; ! = not confirmed by another sample; [ ] = another dose, or the depositor's remark. A selection: hits, their analogues and other compounds. The true share with any hit is near 11%. The call rests on the fitted dose curve; in most records, active means well fitted inhibition curve with a large enough effect; inconclusive means small, poorly fitted or top-dose-only effect; inactive means no such curve, though single readings can be large or run the other way. Potency means the concentration at half of the fitted maximal effect.
SMILES,BAZ2B inh,L3MBTL1 block,JMJD2A Tudor inh,HP1b binding inh,G9a block
COC(=O)C1=C(C)N(c2ccc(C)c(C)c2)/C(=C/c2ccco2)C1=O,?,nt,-34%,-11%,?
CCOC(=O)c1sc2ccccc2c1S(=O)(=O)Nc1c(C)cccc1C,1%,nt,-23%,-7%,7%[59 µM]
Cc1ccc(CNc2cc(C)nc3nc(-c4cccc(C)c4)nn23)cc1,2%,nt,-33%,22%[57 µM],-26%[59 µM]
COc1ccc(-c2csc(C)n2)cc1,4%,4%,-6%,56%,-16%[59 µM]
CC(C)c1ccc(NC(=O)c2csnn2)cc1,-27%,nt,-16%,9%,-14%[12.7 µM]
CC(C)c1ccc(NC(=O)CN2C(=O)CCc3cc(S(=O)(=O)N4CCOCC4)ccc32)cc1,-13%,nt,-28%,25%,10%[59 µM]
CCOC(=O)C1CCCN(CCc2ccccc2)C1 (stereo not given),?,3%,25µM*,-33%,40µM*
CC(Oc1ccccc1F)C(=O)NCC1(N2CCOCC2)CCCCC1 (stereo not given),-2%,nt,-16%,35%,-3%[59 µM]
N#CC1=C(S)N(c2ccccc2)C(c2cccs2)NC1=O (stereo not given),-22%,15%,-20%,7%,?
CCN(CC)C(=O)c1sc2c(c1C)c(=O)n(-c1ccc(C)c(C)c1)c(=O)n2Cc1cc(=O)n2ccccc2n1,2%,nt,-4%,32%,0%[59 µM]
COc1cc(C(=O)Nc2nnc(CC(C)(C)C)s2)c([N+](=O)[O-])cc1OC,-2%,1%,-18%,7%,14%[59 µM]
COC(=O)CN1C(=O)N/C(=C/c2ccc(C)o2)C1=O,2%,nt,-29%,-16%,25µM*
COc1ccc(NC(=O)CSc2nc(-c3ccccc3)nc3cc(=O)[nH]n23)cc1,-37%,nt,-23%,33%,17%[59 µM]
C=CCN=C1N[C@@H](c2ccccc2)C(C(=O)OC)=C(C)N1CC,8%,1%,-16%,24%,40µM*!
Cc1ccc(CNC(=O)C2CCN(S(=O)(=O)c3cc(-c4noc(C)n4)ccc3C)CC2)cc1,3%,nt,-4%,32%,4%[59 µM]
CCN(CC)CCn1c(SCC(=O)Nc2ccc(F)cc2)nc2c(sc3ccccc32)c1=O,-15%,-6%,nt,nt,35µM*
CCOc1ccc(S(=O)(=O)NCc2ccc3c(c2)CCN3C(=O)c2ccc(C)cc2)cc1,1%,nt,-26%,25%[57 µM],9%[59 µM]
Cc1cc(-c2ccc(N=Nc3c(S(=O)(=O)O)cc4cc(S(=O)(=O)O)cc(N)c4c3O)c(C)c2)ccc1N=Nc1c(S(=O)(=O)O)cc2cc(S(=O)(=O)O)cc(N)c2c1O,1.4µM*,0.2µM*,nt,nt,?
O=c1/c(=C\c2ccc(O)cc2)sc2nc(-c3ccccc3)c(-c3ccccc3)n12,?,nt,-18%[11.4 µM],50%,?
CCCCN(C(=O)C(C)N1C(=O)c2ccccc2C1=O)c1c(N)n(CCCC)c(=O)[nH]c1=O (stereo not given),-2%,2%,-4%,22%,4%[12.7 µM]
Cc1ccc(C(=O)NC(=S)NNC(=O)COc2ccc([N+](=O)[O-])cc2)cc1,3%,nt,25µM*,-19%,3.5µM*
Cc1ccc(S(=O)(=O)NCc2ccc(C(=O)NCCc3ccc(S(N)(=O)=O)cc3)cc2)cc1,-13%,nt,-8%,36%,?
O=C(CSc1nccc(=O)[nH]1)N1CCN(c2ccccc2)CC1,79µM*,9%,?,-3%,nt
O=C(COc1cccc(C(F)(F)F)c1)N1CCN(c2ccc(O)cc2)CC1,nt,-23%,56µM*,79µM*,7.9µM*
CCn1c(SCC(=O)N(C)CC(=O)Nc2ccc(OC)cc2)nnc1-c1ccco1,10%,-2%,-6%,34%,20µM*
SMILES,BAZ2B inh,L3MBTL1 block,JMJD2A Tudor inh,HP1b binding inh,G9a block
Cc1ccc(/C=C/C(=O)OCC(=O)NC(C)C)o1,0%,nt,-9%,6%,45µM*
CCCCn1c(N)c(N(CC(C)C)C(=O)c2ccc(-c3ccc([N+](=O)[O-])cc3)o2)c(=O)[nH]c1=O,-2%,-6%,-11%,8%,40µM*
Cc1nc2ccccc2c2c(N)c3ccccc3n12,?,nt,?,?,18µM*
O=S(=O)(c1ccccc1)N1CCN(CC(O)COc2ccc3c(c2)CCC3)CC1 (stereo not given),-22%,nt,-24%,2%,?
COc1ccc(C2c3[nH]c4ccccc4c3C[C@H]3C(=O)N(C4CCN(Cc5ccccc5)CC4)CC(=O)N23)cc1OC (stereo not given in full),?,nt,?,-7%,13µM*
N#C/C(=N\O)c1nc2ccccc2[nH]1,?,-6%,56µM*,15%,9%
CN(C(=O)CSc1nc2ccc(NC(=O)COc3ccc(F)cc3)cc2s1)c1ccccc1,-14%,nt,-18%,21%,-3%[59 µM]
CCCCC#Cc1ccccc1CC(=O)Nc1ccccc1,?,10%,?,47%,7.9µM*
NC(=O)CC(NC(=S)NCc1ccccc1)C(=O)O (stereo not given),-5%,nt,-20%,3%,71µM*
C=CCOc1ccc(CNc2ccc(NC(=O)CC(C)C)cc2)cc1OC,50µM*,-16%,?,-1%,71µM*
Cc1cc(Br)ccc1NC(=O)c1sc2nc3n(c(=O)c2c1C)CCCC3,18µM*,nt,79µM*,68%,13µM*
O=[N+]([O-])c1cccc(-c2nc(NCc3ccccc3)c3ccccc3n2)c1,?,-8%,-17%,5%,?
COc1ccc(C(=O)NCCN2CCCC2)cc1[N+](=O)[O-],9%,1%,-11%,9%,-22%
CCOc1cc(-c2ccc(OC(=O)c3ccccc3)c(OC)c2)cc(=O)c2c(C)oc(C)c12,?,nt,?,23%,?
COc1ccc(Cl)cc1NC(=O)CSc1cn(CC(=O)N2CCCCC2)c2ccccc12,-14%,nt,-24%,8%,?
Cc1ccc(/C=C2/NC(=O)N(Cc3ccccc3)C2=O)o1,-31%,-2%,?,-22%,?
CCN1C(=O)/C(=C2/C=Cc3ccccc3N2CC)SC1=S,7.9µM*,nt,11µM*,?,13µM*
CCC(=O)Nc1ccc2nc3c(=O)n(C)c(=O)n(C)c3nc2c1,0%,nt,-6%,33%,10%[59 µM]
Cc1ccc(CN2C(=O)CC(c3ccc(Cl)cc3)c3c(C)nn(-c4nc(C)cc(C)n4)c32)cc1 (stereo not given),-29%,nt,?,35%,-32%[59 µM]
CNc1nc(-c2c[nH]c3ccccc23)cs1,35µM*,nt,18µM*,?,35µM*
Oc1ccc2ccccc2c1/C=N/n1cnnc1,-3%,-2%,-1%,20%,32µM*

# Bioassay records deposited in PubChem by National Center for Advancing Translational Sciences (NCATS).
